# Assay results from PubChem BioAssay AID1159580 (chemical genetic matrix, 2015).
# Among all 5,500 compounds or so, about 2,000 (36%) were called active. Inconclusive results (about 18%) are left out. The list shows a part of the results. Unmarked numbers belong to inactive results. Rule as the data show it: active = normalized growth mostly below about 0.91 (no sharp cut-off); inconclusive = no clear call, values can overlap the other calls; inactive = mostly above about 0.92.
# Experiment: chemical genetic growth profiling, strain panel (AID 1159580);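 also: tested at 20 µM; growth read once vehicle control cultures reached saturation at 30 °C; 1 = growth at the plate median or of vehicle wells; lower values mean less growth of the strain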
# Settings: growth OD
structure (smiles),measurement,setting,value
CN(Cc1cc(Br)cc(Br)c1N)C1CCCCC1,normalized growth,"S. cerevisiae deletion strains, locus YKL009W, strain mrt4, stronger effect = lower value",1.01
same,normalized growth,"S. cerevisiae deletion strains, locus YKL068W, stronger effect = lower value",1.01
same,normalized growth,"S. cerevisiae deletion strains, locus YKL085W, strain MDH1 (second series), stronger effect = lower value",1.01
same,normalized growth,"S. cerevisiae deletion strains, locus YKL085W, strain MDH1, stronger effect = lower value",1.01
same,normalized growth,"S. cerevisiae deletion strains, locus YKL160W, strain elf1, stronger effect = lower value",1
same,normalized growth,"S. cerevisiae deletion strains, locus YKL190W, strain CNB1, stronger effect = lower value",1.02
same,normalized growth,"S. cerevisiae deletion strains, locus YKR001C, strain vps1, stronger effect = lower value",0.994
same,normalized growth,"S. cerevisiae deletion strains, locus YKR026C, strain gcn3, stronger effect = lower value",1.04
same,normalized growth,"S. cerevisiae deletion strains, locus YKR091W, strain srl3, stronger effect = lower value",1.03
same,normalized growth,"S. cerevisiae deletion strains, locus YLL001W, strain dnm1, stronger effect = lower value",1.03
same,normalized growth,"S. cerevisiae deletion strains, locus YLL026W, stronger effect = lower value",1.03
same,normalized growth,"S. cerevisiae deletion strains, locus YLL041C, strain sdh2, stronger effect = lower value",1.05
same,normalized growth,"S. cerevisiae deletion strains, locus YLR027C, strain aat2, stronger effect = lower value",1.01
same,normalized growth,"S. cerevisiae deletion strains, locus YLR039C, strain RIC1, stronger effect = lower value",1.08
same,normalized growth,"S. cerevisiae deletion strains, locus YLR058C, strain SHM2, stronger effect = lower value",1.01
same,normalized growth,"S. cerevisiae deletion strains, locus YLR102C, strain apc9, stronger effect = lower value",1.02
same,normalized growth,"S. cerevisiae deletion strains, locus YLR113W, strain HOG1, stronger effect = lower value",0.947
same,normalized growth,"S. cerevisiae deletion strains, locus YLR221C, strain rsa3, stronger effect = lower value",0.997
same,normalized growth,"S. cerevisiae deletion strains, locus YLR258W, strain gsy2, stronger effect = lower value",1.03
same,normalized growth,"S. cerevisiae deletion strains, locus YLR262C, strain YPT6 (second series), stronger effect = lower value",0.982
same,normalized growth,"S. cerevisiae deletion strains, locus YLR262C, strain YPT6, stronger effect = lower value",1.08
same,normalized growth,"S. cerevisiae deletion strains, locus YLR268W, strain sec22, stronger effect = lower value",1.01
same,normalized growth,"S. cerevisiae deletion strains, locus YLR320W, strain mms22, stronger effect = lower value",0.984
same,normalized growth,"S. cerevisiae deletion strains, locus YLR330W, strain CHS5, stronger effect = lower value",1.02
same,normalized growth,"S. cerevisiae deletion strains, locus YLR342W, strain FKS1 (second series), stronger effect = lower value",1
same,normalized growth,"S. cerevisiae deletion strains, locus YLR342W, strain FKS1, stronger effect = lower value",1.02
same,normalized growth,"S. cerevisiae deletion strains, locus YLR357W, strain rsc2, stronger effect = lower value",1.06
same,normalized growth,"S. cerevisiae deletion strains, locus YLR370C, strain arc18, stronger effect = lower value",1.04
same,normalized growth,"S. cerevisiae deletion strains, locus YLR371W, strain rom2, stronger effect = lower value",1.02
same,normalized growth,"S. cerevisiae deletion strains, locus YLR384C, strain iki3, stronger effect = lower value",1.04
same,normalized growth,"S. cerevisiae deletion strains, locus YLR418C, strain cdc73, stronger effect = lower value",1.02
same,normalized growth,"S. cerevisiae deletion strains, locus YML016C, strain PPZ1, stronger effect = lower value",1.01
same,normalized growth,"S. cerevisiae deletion strains, locus YML032C, strain rad52, stronger effect = lower value",0.986
same,normalized growth,"S. cerevisiae deletion strains, locus YML120C, strain ndi1, stronger effect = lower value",1.04
same,normalized growth,"S. cerevisiae deletion strains, locus YML124C, strain tub3, stronger effect = lower value",1.03
same,normalized growth,"S. cerevisiae deletion strains, locus YMR058W, strain fet3, stronger effect = lower value",0.995
same,normalized growth,"S. cerevisiae deletion strains, locus YMR078C, strain ctf18, stronger effect = lower value",1.04
same,normalized growth,"S. cerevisiae deletion strains, locus YMR125W, strain sto1, stronger effect = lower value",1.06
same,normalized growth,"S. cerevisiae deletion strains, locus YMR129W, stronger effect = lower value",1.04
same,normalized growth,"S. cerevisiae deletion strains, locus YMR205C, strain PFK2, stronger effect = lower value",1.04
same,normalized growth,"S. cerevisiae deletion strains, locus YMR223W, strain ubp8, stronger effect = lower value",1
same,normalized growth,"S. cerevisiae deletion strains, locus YMR231W, strain pep5, stronger effect = lower value",1.04
same,normalized growth,"S. cerevisiae deletion strains, locus YMR307W, strain GAS1, stronger effect = lower value",1.17
same,normalized growth,"S. cerevisiae deletion strains, locus YNL067W, strain RPL9B, stronger effect = lower value",0.966
same,normalized growth,"S. cerevisiae deletion strains, locus YNL071W, strain lat1, stronger effect = lower value",1.04
same,normalized growth,"S. cerevisiae deletion strains, locus YNL183C, strain NPR1, stronger effect = lower value",0.838
same,normalized growth,"S. cerevisiae deletion strains, locus YNL209W, strain ssb2, stronger effect = lower value",1.03
same,normalized growth,"S. cerevisiae deletion strains, locus YNL233W, strain BNI4, stronger effect = lower value",1.01
same,normalized growth,"S. cerevisiae deletion strains, locus YNL248C, strain rpa49, stronger effect = lower value",1.04
same,normalized growth,"S. cerevisiae deletion strains, locus YNL250W, strain rad50, stronger effect = lower value",1.05
same,normalized growth,"S. cerevisiae deletion strains, locus YNL271C, strain bni1, stronger effect = lower value",1.02
same,normalized growth,"S. cerevisiae deletion strains, locus YNL298W, strain CLA4, stronger effect = lower value",1.03
same,normalized growth,"S. cerevisiae deletion strains, locus YNL307C, strain MCK1, stronger effect = lower value",1.01
same,normalized growth,"S. cerevisiae deletion strains, locus YNL322C, strain KRE1 (second series), stronger effect = lower value",1.06
same,normalized growth,"S. cerevisiae deletion strains, locus YNL322C, strain KRE1, stronger effect = lower value",1.02
same,normalized growth,"S. cerevisiae deletion strains, locus YNR049C, strain mso1, stronger effect = lower value",1.02
same,normalized growth,"S. cerevisiae deletion strains, locus YNR052C, strain pop2, stronger effect = lower value",1.01
same,normalized growth,"S. cerevisiae deletion strains, locus YOL006C, strain TOP1, stronger effect = lower value",0.804
same,normalized growth,"S. cerevisiae deletion strains, locus YOL012C, strain htz1",2.06
same,normalized growth,"S. cerevisiae deletion strains, locus YOL147C, strain pex11, stronger effect = lower value",1.03
same,normalized growth,"S. cerevisiae deletion strains, locus YOR001W, strain rrp6, stronger effect = lower value",1.01
same,normalized growth,"S. cerevisiae deletion strains, locus YOR061W, strain CKA2, stronger effect = lower value",1.01
same,normalized growth,"S. cerevisiae deletion strains, locus YOR069W, strain VPS5, stronger effect = lower value",1.02
same,normalized growth,"S. cerevisiae deletion strains, locus YOR070C, strain gyp1, stronger effect = lower value",1.03
same,normalized growth,"S. cerevisiae deletion strains, locus YOR080W, strain dia2, stronger effect = lower value",1.07
same,normalized growth,"S. cerevisiae deletion strains, locus YOR083W, strain WHI5, stronger effect = lower value",0.988
same,normalized growth,"S. cerevisiae deletion strains, locus YOR106W, strain vam3, stronger effect = lower value",1.01
same,normalized growth,"S. cerevisiae deletion strains, locus YOR136W, strain idh2, stronger effect = lower value",1.01
same,normalized growth,"S. cerevisiae deletion strains, locus YOR144C, strain elg1, stronger effect = lower value",1.02
same,normalized growth,"S. cerevisiae deletion strains, locus YOR184W, strain ser1, stronger effect = lower value",0.935
same,normalized growth,"S. cerevisiae deletion strains, locus YOR231W, strain MKK1, stronger effect = lower value",0.841 (active)
same,normalized growth,"S. cerevisiae deletion strains, locus YOR265W, strain rbl2, stronger effect = lower value",1.05
same,normalized growth,"S. cerevisiae deletion strains, locus YOR270C, strain vph1, stronger effect = lower value",0.811
same,normalized growth,"S. cerevisiae deletion strains, locus YOR290C, strain snf2, stronger effect = lower value",1
same,normalized growth,"S. cerevisiae deletion strains, locus YOR316C, strain cot1, stronger effect = lower value",1.02
same,normalized growth,"S. cerevisiae deletion strains, locus YPL051W, strain arl3, stronger effect = lower value",0.983
same,normalized growth,"S. cerevisiae deletion strains, locus YPL078C, strain atp4, stronger effect = lower value",1.01
same,normalized growth,"S. cerevisiae deletion strains, locus YPL106C, strain sse1, stronger effect = lower value",1
same,normalized growth,"S. cerevisiae deletion strains, locus YPL240C, strain hsp82, stronger effect = lower value",1.02
same,normalized growth,"S. cerevisiae deletion strains, locus YPL241C, strain CIN2, stronger effect = lower value",1.01
same,normalized growth,"S. cerevisiae deletion strains, locus YPL256C, strain CLN2, stronger effect = lower value",0.944
same,normalized growth,"S. cerevisiae deletion strains, locus YPR119W, strain clb2, stronger effect = lower value",1.01
same,normalized growth,"S. cerevisiae deletion strains, locus YPR141C, strain kar3, stronger effect = lower value",1.02
same,normalized growth,"S. cerevisiae deletion strains, locus YPR163C, strain tif3, stronger effect = lower value",1.03
same,normalized growth,"S. cerevisiae deletion strains, locus YPR167C, strain met16, stronger effect = lower value",1.01
same,normalized growth,"S. cerevisiae deletion strains, strain wtn01, stronger effect = lower value",0.995
same,normalized growth,"S. cerevisiae strains, strain wild type, stronger effect = lower value",1.01
